Assay outcomes deposited in PubChem by several laboratories.
BoNT F protease: BoNT/F light chain protease inhibitors, primary screen, biochemical, flow cytometry, MLPCN library; Botulinum neurotoxin type F light chain protease (Clostridium botulinum); Multiplex microsphere protease cleavage assay; inhibition, % at 10 µM; 360,000 tested, 0.22% active; AID 588497, 2011; in the data active = inhibition above about 35%, passing the limit was not always enough; inconclusive = no clear call, values can overlap the other calls; note: plate controls were buffer without enzyme for full effect and enzyme alone for no effect
Bead autofluor: compound fluorescence in toxin protease inhibitor counterscreen | 360,000 tested, 3.1% active | fluorescence intensity (concentration not given with the values) | AID 624483 | compound autofluorescence counterscreen, microsphere flow cytometry; active compounds read high; in the data active = fluorescence intensity above about 16000; inconclusive = no clear call, values can overlap the other calls
BoNT A protease: BoNT/A light chain protease inhibitors, primary screen, biochemical, flow cytometry, MLPCN library. 360,000 tested, 0.17% active. multiplex microsphere protease substrate cleavage. AID 588499, 2011. inhibition, % at 10 µM; note: plate controls were buffer without enzyme for full effect and enzyme alone for no effect
Anthrax LF inh2: Bacillus anthracis LF protease inhibitors, primary screen, biochemical, multiplex microsphere, MLPCN library; Lethal factor (Bacillus anthracis), P15917; multiplex microsphere protease cleavage assay; inhibition, % at 10 µM; 360,000 tested, 0.12% active; AID 588501, 2011; note: plate controls were buffer without enzyme for full effect and enzyme alone for no effect
MazEF act: activators of E. coli MazEF toxin-antitoxin RNase, primary screen, biochemical, fluorescence, uHTS; activation, % at 20 µM; FAM/BHQ RNA-DNA oligo cleavage fluorescence, 5 h; Endoribonuclease toxin MazF (Escherichia coli (strain K12)), P0AE70; 350,000 tested, 0.32% active; in the data active = activation above about 50%
Target sequence (P0AE70 whole entry, looked up): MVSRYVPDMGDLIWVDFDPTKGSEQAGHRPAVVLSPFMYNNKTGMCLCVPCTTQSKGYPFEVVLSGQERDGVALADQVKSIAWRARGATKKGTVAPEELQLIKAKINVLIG
Starred values were filed as active, the others as inactive; ? = inconclusive; . = no result shown. Sampled rows, rich in hits. Any-hit rate of the full collection: about 3.7%. Cut-off read from the data, not from the text of the source, unless noted: active = inhibition above about 30%; inconclusive = no clear call, values can overlap the other calls; inactive = below that.

SMILES	BoNT F protease	Bead autofluor	BoNT A protease	Anthrax LF inh2	MazEF act
CC1CN(S(=O)(=O)c2ccccc2)CC(C)O1 (stereo unspecified)	0.4	23507*	?	0.4	-0.9
COc1ccccc1NC(=O)C1=C(C)Nc2nnnn2C1c1cc(Br)ccc1OC (stereo unspecified)	-4.7	23731*	-3.9	-1.6	-1.9
O=C1CCCC(O)=C1N=Nc1c(Cl)cc(C(F)(F)F)cc1Cl	?	2889	4.4	83.3*	9.9
Cc1ccccc1OC(=O)CCC(=O)OCCCC(F)(F)C(F)(F)F	-18.5	8375	-1.6	-2.1	-5.8
Clc1cccc(CSc2ncn(-c3ccccc3)n2)c1	-3.5	16759*	-0.9	0.4	-6.0
C[C@H]1CN([C@@H](C)CO)C(=O)c2cc(Br)cnc2O[C@H]1CN(C)C(=O)c1ccccn1	1.5	2931	-0.3	-5.2	1.1
Clc1ccc(SCc2nc3ccccc3[nH]2)cc1	0.6	21863*	?	0.5	2.5
CCCCN(c1ccccc1)S(=O)(=O)c1ccc2c(c1)CCN2C(=O)CCC(=O)O	1.4	22207*	1.7	-6.0	-2.2
Cc1nnc(NC(=O)Cc2ccc(OCc3c(C)noc3C)cc2)s1	-5.4	17361*	-2.3	0.3	-6.4
S=C(NCCc1ccccc1)N1Cc2cc(-c3ccccc3)ccc2-n2nncc2C1	5.8	5567	5.0	11.5	.
CCCCNc1c2c(nc3c(-c4ccccc4)c(C)nn13)CCC2	2.3	20079*	1.5	-7.0	-14.6
O=C(N/N=C/c1ccco1)c1ccncc1	-1.3	24013*	-1.8	0.4	-3.6
CCCc1ccc(OCc2ccc(C(=O)O)o2)c(OC)c1	4.4	2799	0.4	0.6	-1.4
COc1ccc(OCC(O)Cn2c(=N)n(CCN3CCCCC3)c3ccccc32)cc1 (stereo unspecified)	-1.9	5171	0.0	-3.3	11.5
COC(=O)c1c(NC(=O)CN2CCN(c3ncccn3)CC2)sc(C(N)=O)c1C	4.2	4123	1.2	0.4	-18.9
COc1ccc(C(=O)Nc2cc([N+](=O)[O-])ccc2N2CCN(C)CC2)cc1	0.1	19500*	1.7	-3.7	-2.1
COc1ccccc1C(O)c1ncc(-c2cccc(C(F)(F)F)c2)[nH]1 (stereo unspecified)	-3.8	3490	-0.1	-4.9	.
Cc1nc2nc3c(cn2n1)C(=O)CCC3	-2.6	21199*	-2.4	-1.6	1.9
CC(Sc1nncn1C)C(=O)Nc1ccc(N2CCCCC2)cc1 (stereo unspecified)	15.6	4818	5.2	-1.4	1.9
CCOC(=O)c1ccc(NC(=S)N2CCN(S(C)(=O)=O)CC2)cc1	-1.4	16800*	-0.6	-3.0	1.2
Cc1ccccc1NC(=O)Nc1nnc([C@@H]2C[C@H](O)[C@@H](CO)O2)s1	-6.2	3004	-0.3	-4.8	.
Cc1ccc(SC[C@H](C)CN2CCC(NC(=O)OCc3ccccc3)CCC2=O)cc1 (stereo partly specified)	5.6	4208	0.1	-2.9	.
CC1(C)CC(C#N)(N2CCOCC2)CCO1 (stereo unspecified)	1.5	19964*	?	0.9	1.5
Cc1ccccc1C(=O)NNC(=O)Cc1ccccc1	6.2	7322	-0.8	0.8	-26.9
CCOC(=O)N1CCN(C(=O)c2ccc(CS(=O)(=O)c3c(Cl)cccc3Cl)o2)CC1	-6.3	4242	-1.4	-13.4	5.4
SMILES	BoNT F protease	Bead autofluor	BoNT A protease	Anthrax LF inh2	MazEF act
CC1(C(=O)NS(=O)(=O)c2cccc(C#N)c2)CCN1C(=O)Cc1cc(F)ccc1F (stereo unspecified)	0.6	3782	-0.2	-3.7	.
C[C@@H](c1ccccc1)N1C[C@H](COCc2ccccc2)Oc2cc(N3CCC[C@@H]3CO)ccc2S1(=O)=O	-10.0	6895	-0.4	4.1	.
CCCC1CC(C(=O)Nc2ccccc2)C(=O)O1 (stereo unspecified)	0.0	6162	-0.3	-11.7	11.5
CCOC(=O)N1CCC(=NNC(N)=O)C1	-9.8	3730	0.0	-12.2	1.8
Cc1ccc(S(=O)(=O)NCC(=O)N2CCCC2)cc1	-1.9	16845*	?	1.7	-16.9
CS(=O)(=O)N(CC(=O)NCc1ccccc1)C1CCCCC1	-4.0	4600	0.3	-2.0	4.4
COc1cc(NC(=O)C2CC(c3ccccc3O)=NO2)cc(OC)c1OC (stereo unspecified)	1.2	3346	0.2	-3.8	-6.5
COC(=O)C1=C(C)n2nnnc2NC1c1cc2ccccc2o1 (stereo unspecified)	9.2	17991*	?	-7.1	-1.0
Cc1c(C)c2cc(Cl)c(O)c(CN3CCCC(C)C3)c2oc1=O (stereo unspecified)	1.6	22975*	-0.4	-4.3	0.4
CC1=CCC(C(=O)O)(C(=O)N/N=C/c2cccnc2)C(c2ccccc2)C1 (stereo unspecified)	-10.2	3835	-1.9	-4.9	5.8
CC(C)(C)CC(C)(C)SSc1n[nH]c(=S)s1	0.3	3819	-0.3	-2.4	-2.3
O=C(CSc1nnc(-c2cnccn2)n1Cc1ccco1)c1ccc2ccccc2c1	-3.2	21448*	?	0.4	-3.5
CCCCN(CCCC)CCNC(=O)CNC(=O)c1cccs1	2.8	21124*	4.2	-10.1	-14.7
Cc1ccc(-c2nc3ccccc3nc2-c2ccccc2)cc1	16.0	4100	-3.7	-9.3	5.2
CC1=C(C(=O)N(C)C)CC(CC(=O)NC(c2ccccc2)c2ccccc2)C(=O)N1CCCN1CCCC1=O (stereo unspecified)	-5.0	2952	0.0	-1.2	8.9
Cc1ccc(C(=O)Nc2ccccc2OC(F)F)cc1	-2.2	23774*	?	-6.9	3.3
CCCCN(C=O)c1c(CC)nc2ccc(C(=O)N(C)Cc3ccccc3)cn12	-0.6	3544	0.1	-1.4	.
Cc1ccccc1OCC(O)Cn1c(=N)n(Cc2ccccc2)c2ccccc21 (stereo unspecified)	-3.9	4759	0.1	-3.4	39.2
Cc1ccc(NC(=O)CN2C(=O)S/C(=C/c3ccc(-c4cc(C(=O)O)ccc4C)o3)C2=O)cc1C	-1.1	16807*	-0.2	-4.5	74.8*
Cc1nnc(-c2cnn(-c3ccccc3)c2N)n1Cc1ccccc1	-1.6	20987*	-1.0	-2.8	-2.4
CCCc1cc(=O)oc2cc(C)cc(OCC(=O)N3C[C@H]4C[C@@H](C3)c3cccc(=O)n3C4)c12	-2.9	5218	-0.6	-2.0	.
CCn1c(=O)cc(OCC(=O)NC2CCCCC2)c2ccccc21	-3.1	16641*	-1.5	-0.4	3.1
CC[C@]12c3[nH]c4cc(-c5ccco5)ccc4c3CCN1C(=O)[C@@H](CC(=O)NCCCN(C)C)C[C@@H]2C(=O)N1CCN(C(=O)c2ccco2)CC1	-5.6	2985	-0.4	2.4	53.1*
CCC(C(=O)N1CCN(S(C)(=O)=O)CC1)c1ccccc1 (stereo unspecified)	-3.5	20841*	-2.4	1.2	-2.0
